# High-throughput results: PubChem, several laboratories
# CSC inhib – cancer stem cell inhibition. cancer stem cell-like cells viability, luminescence. inhibition, % at 7.5 µM. 300,000 compounds, 1.1% hits; in the data active means inhibition above about 75%; tested in HMLE shEcad cells
# Beta apoptosis – beta cell apoptosis inhibition; INS-1E cytokine-induced death, ATP luminescence, 48 h; percent of positive-control rescue, neutral wells zero; 300,000 compounds, 0.8% hits; protection from apoptosis, % (test concentration not listed);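 active means Every replicate reaches about 75%, or at least half do and their mean reaches it too, limit read from the data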;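 further: 0% = cytokine-treated negative control wells and 100% = positive control rescue; higher means more ATP so stronger rescue from cytokine killing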
# Gli-Sufu block – blocks Gli-Sufu signaling in a luciferase reporter; Sufu-KO-LIGHT fibroblasts, Gli luciferase reporter luminescence; inhibition, % at 5 µM; 340,000 compounds, 0.74% hits; AID 588413;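 active means inhibition above about 55%, limit read from the data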;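 further: 0% = DMSO-treated cells and 100% = wells with medium but no cells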
# GRIN3A LBD mod – NR3A (human) ligand-binding domain modulation; NR3A LBD differential scanning fluorimetry, Tm shift; 0% = protein alone, 100% = glycine-bound protein; AID 1259313; 340,000 compounds, 2.5% hits; Tm shift relative to glycine control, % at 25 µM;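 active means melting temperature shift of at least 10% of the positive control shift, at one fixed dose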
# MPTP inh – inhibitors of mitochondrial permeability transition pore | isolated mouse mitochondria, Ca2+ swelling absorbance, 30 min | 360,000 compounds, 1.4% hits | inhibition, % at 10 µM;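 active means inhibition of 50% or more, scaled per plate between neutral and stimulator controls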;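 further: 0% = DMSO wells given calcium and 100% = 1 mM EGTA wells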
# Mdm2-MdmX inh – disrupts the human Mdm2-MdmX interaction. O15151+Q00987. SaOS-2 split-luciferase Mdm2/MdmX complementation, luminescence. inhibition, % at 8 µM. 330,000 compounds, 3% hits. AID 485346;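 active means inhibition of at least 50% at 8 µM in the primary screen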
# Target sequence (O15151 whole entry, looked up): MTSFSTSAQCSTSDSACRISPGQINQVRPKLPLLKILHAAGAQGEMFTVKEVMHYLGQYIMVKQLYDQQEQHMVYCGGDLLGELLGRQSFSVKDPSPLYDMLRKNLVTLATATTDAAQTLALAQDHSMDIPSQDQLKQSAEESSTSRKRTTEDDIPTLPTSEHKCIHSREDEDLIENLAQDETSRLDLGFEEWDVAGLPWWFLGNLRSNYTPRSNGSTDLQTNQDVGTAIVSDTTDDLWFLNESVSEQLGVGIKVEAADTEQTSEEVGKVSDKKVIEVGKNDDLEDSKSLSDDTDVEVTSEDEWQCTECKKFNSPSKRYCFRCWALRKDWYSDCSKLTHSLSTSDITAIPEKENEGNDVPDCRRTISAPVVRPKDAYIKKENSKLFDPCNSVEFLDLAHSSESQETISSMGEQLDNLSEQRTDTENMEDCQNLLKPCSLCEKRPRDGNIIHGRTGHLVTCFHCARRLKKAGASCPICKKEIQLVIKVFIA
# Target sequence (Q00987 whole entry, looked up): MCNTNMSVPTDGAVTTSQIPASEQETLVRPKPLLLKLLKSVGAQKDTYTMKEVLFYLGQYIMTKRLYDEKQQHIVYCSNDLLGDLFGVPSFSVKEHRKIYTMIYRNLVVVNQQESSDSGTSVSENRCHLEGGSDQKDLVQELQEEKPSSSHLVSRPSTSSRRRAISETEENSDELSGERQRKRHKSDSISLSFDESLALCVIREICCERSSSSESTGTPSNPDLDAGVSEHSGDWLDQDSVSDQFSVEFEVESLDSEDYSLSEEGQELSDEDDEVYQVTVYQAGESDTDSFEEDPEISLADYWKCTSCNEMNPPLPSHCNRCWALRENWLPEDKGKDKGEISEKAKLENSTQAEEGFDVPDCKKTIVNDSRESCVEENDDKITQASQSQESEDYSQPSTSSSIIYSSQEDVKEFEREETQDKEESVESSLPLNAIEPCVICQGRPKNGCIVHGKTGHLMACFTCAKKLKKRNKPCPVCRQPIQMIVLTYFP
# Mdm2-MdmX conf – confirmation of human Mdm2/MdmX interaction inhibitors. shares compounds with Mdm2-MdmX inh. Mdm2-MdmX binding, luminescent assay. inhibition, % at 8 µM. 10,000 compounds, 55% hits. AID 489028; in the data active means inhibition above about 40%
# FLuc counter – full-length luciferase inhibition in Mdm2/MdmX counter-screen; shares compounds with Mdm2-MdmX inh; inhibition, % at 8 µM; 6,200 compounds, 77% hits; SaOS-2 full-length luciferase counterscreen, luminescence;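 active means mean inhibition at 8 µM reaching about 37%, which flags the compound as non-specific, limit read from the data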;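 further: p53-null SaOS-2 cells with luciferase driven by a doxycycline-inducible promoter; compound on cells about two nights before reading with doxycycline added after day one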
# Numbers without * were called inactive; . = no result shown. The list is not random: actives were taken first. Their share in the collection is about 6.6%.
SMILES,CSC inhib,Beta apoptosis,Gli-Sufu block,GRIN3A LBD mod,MPTP inh,Mdm2-MdmX inh,Mdm2-MdmX conf,FLuc counter
Cc1noc2ncnc(Sc3ccccc3Cl)c12,-8.8,-12.6,0.0,1.4,-0.3,70.1*,-4.2,.
CCOC(=O)c1cnc(SCC(=O)Nc2cc(C(F)(F)F)ccc2N2CCOCC2)nc1N,-0.1,3.7,5.5,1.2,-0.9,54.5*,-4.0,.
CCN(C[C@H]1N[C@@](CC)(C(=O)OC)[C@H]2C(=O)N(Cc3ccccc3)C(=O)[C@@H]12)C(=O)c1ccc(C(C)(C)C)cc1,.,.,2.7,0.9,0.0,74.7*,68.2*,55.0*
O=C(CCCC(=O)Nc1cccc(Br)c1)N/N=C/c1cc([N+](=O)[O-])ccc1O,-6.5,12.9,-2.6,6.7,-0.3,74.2*,34.9,.
O=C(c1[nH]ncc1-c1cccc(Br)c1)C1CO1 (centres undefined),26.4,-24.6,-2.4,2.9,2.2,50.9*,43.5*,50.8*
COc1ccccc1Cn1c(=S)[nH]c2cc(C(=O)N3CCN(c4ccccc4OC)CC3)ccc2c1=O,-6.9,-5.9,3.4,-1.3,-0.5,60.8*,42.5*,54.0*
CCC(C)NC(=O)Cn1nc(Cc2ccncc2)c2ccccc2c1=O (centres undefined),-13.0,-5.2,-3.0,2.1,0.9,-2.1,.,.
C/C(=N\Nc1cc(C)nc(-c2ccccc2O)n1)c1ccccc1O,80.4*,-1.7,1.2,26.2*,25.3,89.4*,82.0*,40.9*
COC(=O)N1C(=O)[C@](c2ccccc2)(C2CCCC2)N1C(=O)OC,15.0,0.6,-1.6,0.2,0.9,42.9,.,.
O=[N+]([O-])c1cc([N+](=O)[O-])c2cc3ccccc3nc2c1,80.0*,5.0,-6.5,.,3.6,82.0*,28.9,.
CC(NC(=O)COc1ccc(S(=O)(=O)N2CCCC2)cc1)c1ccccc1 (centres undefined),-6.1,-0.4,-7.2,-0.3,0.6,14.2,.,.
CCN(Cc1ccc(Br)s1)C(=O)CSc1nnc(C2CC2)n1C1CC1,.,.,.,.,1.9,.,.,.
Cc1c(-c2ccccc2)nc(N)c(C#N)c1-c1cccnc1,-4.7,0.1,9.0,-1.4,1.4,26.3,.,.
CCC(C)NC(=O)C1CCC(CNS(=O)(=O)c2ccccc2)CC1 (centres undefined),-2.7,-8.4,-4.2,-0.3,0.8,13.6,.,.
Cc1csc2nc(O)c(C(=O)NC3CCCCC3)c(=O)n12,-3.1,.,-8.7,3.1,-1.4,62.9*,65.8*,35.0
COc1ccc(Cl)cc1NC(=O)c1nnn(CC(=O)Nc2ccc(C)c(C)c2)c1N,-17.8,.,-8.5,14.5*,2.8,52.6*,31.9,.
O=C1C=CC(=O)N1CCNc1ncc(C(F)(F)F)cc1Cl,.,.,6.1,-0.5,8.9,62.6*,67.6*,52.8*
COc1cccc(Nc2nnc(SCN3C(=O)c4ccccc4C3=O)s2)c1,-7.0,-3.9,-13.3,-1.4,2.2,-12.8,.,.
C#CCNC(=O)C[C@@H]1C[C@@]2(C(=O)OC)CC(C)(C)CC=C2N(CCc2ccc(OC)c(OC)c2)C1=O,.,.,.,.,0.2,.,.,.
COC(=O)[C@]1(Cc2ccccc2)N[C@H](CN(C)C(=O)Nc2ccc(C(F)(F)F)cc2)[C@@H]2C(=O)N(Cc3ccccc3)C(=O)[C@@H]21,.,6.5,-6.5,-9.2,0.0,70.1*,42.5*,65.2*
NC(=O)c1ccccc1OCC(=O)N1CCCC1c1ccc2c(c1)OCCCO2 (centres undefined),.,.,-5.8,-1.2,-0.8,26.7,.,.
CCCCOc1ncnc2c1[nH]c1ccccc12,-6.2,61.0,-9.8,-0.8,15.3,16.5,.,.
CC(C)c1cc(C(C)C)c(S(=O)(=O)NC(c2ccccn2)C23CC2C3)c(C(C)C)c1 (centres undefined),.,.,.,.,-1.1,.,.,.
CCC(c1nnnn1-c1ccc2c(c1)OCCO2)N1CCN(c2cc(C)ccc2C)CC1 (centres undefined),.,.,.,.,1.8,.,.,.
Cc1ccc(C)c(NC(=S)NCCc2c[nH]c3ccccc23)c1,6.8,14.1,3.4,2.9,29.2,3.5,.,.
SMILES,CSC inhib,Beta apoptosis,Gli-Sufu block,GRIN3A LBD mod,MPTP inh,Mdm2-MdmX inh,Mdm2-MdmX conf,FLuc counter
CCCc1c(C(=O)N/N=C/c2ccc(OCc3ccc(F)cc3)cc2)nnn1-c1nonc1N,.,.,.,.,0.1,.,.,.
O=C(c1cccc(NC2=NC3CS(=O)(=O)CC3S2)c1)N1CCN(c2ncccn2)CC1 (centres undefined),-19.3,-12.5,2.0,0.1,0.1,16.9,.,.
COc1ccc(S(=O)(=O)N/N=C/c2ccc(OCCN3CCOCC3)c(OC)c2)cc1,.,.,-6.3,-0.9,2.6,2.2,.,.
O=C(NC1c2ccccc2-c2ccccc21)N1CCOCC1,-7.9,0.4,4.8,-0.1,0.0,50.1*,15.1,.
Cc1[nH]c2ccccc2c1/C=N/Nc1nc(Nc2ccccc2)nc(N2CCOCC2)n1,33.2,12.0,12.1,9.1,1.3,58.5*,29.7,.
CC(C)[C@H](NC(=O)c1ccccc1Cl)C(=O)Nc1nc(-c2ccccn2)cs1,17.4,31.6,3.6,-0.5,-1.6,64.1*,52.9*,35.6
C=CCc1cccc(C2Nc3ccccc3C(=O)N2O)c1O (centres undefined),.,4.2,-0.1,2.2,-2.8,71.9*,4.7,.
Clc1ccc(C(c2nnnn2C2CCCC2)N2CCN(Cc3ccncc3)CC2)cc1 (centres undefined),-5.2,-3.5,1.0,-3.0,-1.2,6.1,.,.
Cn1ncc2c(Nc3ccccc3Cl)nc(Nc3ccccc3Cl)nc21,6.6,3.5,25.9,-8.9,2.4,54.1*,7.1,.
O=C(COc1ccc(F)cc1)Nc1nc(-c2ccccn2)cs1,16.8,1.8,-4.0,0.2,-0.5,63.5*,69.7*,61.5*
CCOc1cccc2sc(N(CCCN(C)C)C(=O)Cc3ccccc3)nc12,-10.6,-1.2,-1.2,0.3,-0.9,30.0,.,.
CC1(C)Cc2c(sc(NC(=O)c3ccc4ncsc4c3)c2C(N)=O)C(C)(C)N1,13.6,-10.1,-23.4,-2.8,-0.1,74.8*,27.0,.
O=C(O)c1cnnc2ccccc12,.,.,-2.2,-4.0,-1.5,.,.,.
Cc1nc(NC(=O)CSc2nnc(C3CC3)n2C)sc1C,-37.6,-6.2,-18.6,1.1,0.7,22.7,.,.
Nc1ncnc2c1ncn2[C@@H]1O[C@H](CNCc2ccc(-c3cc(C(F)(F)F)ccc3Cl)o2)[C@@H](O)[C@H]1O,.,.,-1.0,-1.5,-0.6,-8.8,.,.
O=C(Nc1ccc(F)cc1)c1nc[nH]c1C(=O)Nc1ccc([N+](=O)[O-])cc1,32.5,14.9,5.3,0.4,0.4,92.4*,26.4,.
O=C(Cn1cc(COc2ccc(Cl)c(Cl)c2)nn1)NS(=O)(=O)c1ccccc1OC(F)(F)F,.,.,.,.,-0.1,.,.,.
COc1cc(-c2cc(-c3ccc(O)cc3)nc(N)c2C#N)ccc1O,-10.6,-18.7,49.0,-22.8,-0.3,81.4*,53.7*,91.8*
